Test results reported in ChEMBL document CHEMBL4513216, “Probing the Open Global Health Chemical Diversity Library for Multistage-Active Starting Points for Next-Generation Antimalarials” (ACS Infect Dis, 2020).
The whole screen tested about 69,000 compounds, of which about 8,600 (12%) showed an effect of 50% or more. Only a selection was taken, and strong results are over-represented in it overall.

Each compound was assayed on Plasmodium berghei (assay: Screen against P. berghei liver stage (PbLuc), transformed with Luciferase, at 10uM). Conditions: tested at 10 uM.
Assay type: functional, HepG2
Cc1cnn(CC2CN(CC(=O)Nc3nccs3)CCO2)c1 (stereo unspecified) showed an INHIBITION of 29.6%. In the case of CCC(NC(=O)NCc1cccc(N(C)C)n1)c1cccs1 (stereo unspecified), the INHIBITION is reported as -6.46%. Work on Cc1cc(C)n(CCCC(=O)N2CCc3ncc(Cl)cc3C2)n1 yielded an INHIBITION of -50.2%. For CCC[C@@H]1CN(Cc2cc3c(cc2OC)OCO3)C[C@H]1C(=O)O, the INHIBITION was 35.1%. In the case of Cc1nc(C2CCN(C(=O)c3ccnn3C)CC2)c2sccn12, the INHIBITION is reported as 15.9%. Work on O=C(c1ccoc1)N1CC[C@@H]2O[C@@H](COCc3ccncc3)CC[C@@H]21 yielded an INHIBITION of 52%. With CC(NC(=O)Nc1cc(F)ccc1N1CCCCC1)c1nncn1C (stereo unspecified) the INHIBITION was 25.7%. In the case of CC(c1ccccc1)N(C)C(=O)Cn1cc(NC(=O)C(C)(C)C)cn1 (stereo unspecified), the INHIBITION is reported as -41.1%. For CC(Nc1nc(-c2ccncc2)nc2c1CCNC2)c1ccccc1 (stereo unspecified), the INHIBITION was 46.3%. For O=C(c1cccc2ccnn12)N1CCC[C@H]1CN1CCCC1, the INHIBITION was 19.8%. With CN(C)C(=O)CN1CCCC1c1cccc(Cc2ccccc2F)n1 (stereo unspecified) the INHIBITION was 42.6%. Cc1csc(CNCc2c(C)nn(C)c2N2CCOCC2)n1 gave an INHIBITION of -19.7%. For COc1ccc(C(=O)N(CCC#N)Cc2ccccn2)cc1, the INHIBITION was -1.37%. Work on Cc1nc(N2C[C@@H](CN3CCCN(C)CC3)[C@@H](CO)C2)c2ccsc2n1 yielded an INHIBITION of 50.1%. Cn1cc(C(=O)N2CCCC(Cc3cccc4ncccc34)C2)cn1 (stereo unspecified) showed an INHIBITION of 85.7%. CNC(=O)CCS(=O)(=O)Cc1cc(Cl)c2c(c1)OCCO2 showed an INHIBITION of 15.3%. CCN1CCc2cc(C(=O)N(C)C)c(NCC3CC3)nc2CC1 was tested, and the INHIBITION was 37.2%. For Cc1noc(C)c1CC(=O)NCCN1CCN(S(C)(=O)=O)CC1, the INHIBITION was -47.8%. Compound Cc1cc(C)n(CC2CCN(CC(O)Cn3cccn3)CC2)n1 (stereo unspecified) has an INHIBITION of -12.2%. Compound CCc1cc(C(=O)N2CCCC2c2nc(C)c(CC)c(O)n2)on1 (stereo unspecified) has an INHIBITION of -21.4%. In the case of CN(C)Cc1nnc2n1CCN(c1cnccn1)CC2, the INHIBITION is reported as -4.02%. CC(C)(C)n1nc(C(=O)NC2CCN(CC(N)=O)CC2)cc1C1CC1 was tested, and the INHIBITION was 5.03%. COc1ccccc1CN1CCC(O)(Cn2ccc3ncccc32)CC1 gave an INHIBITION of 14.7%. CC(C)Cn1cncc1-c1nc2c([nH]1)CC(C)(C)CNC2=O gave an INHIBITION of -109%. COc1c(C)cnc(CSc2nnc(NC3CC3)s2)c1C gave an INHIBITION of 57.7%. Compound CCc1nnc2n1CCN(Cc1ncc(-c3ccc(F)cc3)o1)C2 has an INHIBITION of -3.235%. C[C@@H]1CN(C2Cc3ccccc3C2)CC[C@@]1(O)C1CCOCC1 gave an INHIBITION of 10.2%. With COC(=O)c1cnn(-c2cc(Oc3cccc(C)c3)ncn2)c1N the INHIBITION was 72%. Work on CN(C)CCOCc1nnc2n1CCN(Cc1ccco1)C2 yielded an INHIBITION of -13.7%. CCc1nc2n(n1)CC(NCC1=Cc3ccc(OC)cc3OC1)CC2 (stereo unspecified) was tested, and the INHIBITION was 32.3%. For CC(=O)Nc1nccn1Cc1ccccc1Cl, the INHIBITION was 50.5%. CC(=O)CN1CC2(CCNCC2)COc2ccccc2S1(=O)=O showed an INHIBITION of 26.3%. Compound O=C(C1CC1)N1CCOC2(CCNCC2)C1 has an INHIBITION of 36.7%. In the case of O=C(COc1ccc(Cl)cc1)N1CCOCC1c1ncon1 (stereo unspecified), the INHIBITION is reported as 55.4%. Cc1noc(NCc2cn(C)nc2-c2ccncc2)n1 gave an INHIBITION of 19.4%. Compound CCN(CC(=O)NC(C)C)C(=O)c1ccc(-c2ccsc2)nc1C has an INHIBITION of 47%. With OC[C@H]1CN(C2Cc3ccccc3C2)C[C@H]1CN1CCC(O)CC1 the INHIBITION was 29.4%. With CCOc1cccc(CCNC(=O)Cc2ccccc2O)n1 the INHIBITION was 20.1%. For O=C(NCCNc1cnccn1)N1CCN(Cc2cccnc2)CC1, the INHIBITION was 65.5%. Compound O=C(Nc1ccc(Cl)cn1)c1nn(C2CCS(=O)(=O)C2)c2c1CCCC2 (stereo unspecified) has an INHIBITION of 83.9%. For CCc1nnc(CN(CC)C(=O)C2CC(=O)N(CC)C2)o1 (stereo unspecified), the INHIBITION was 39.1%. In the case of OCCN1CCN(Cc2coc(-c3ccccc3)n2)CC1, the INHIBITION is reported as 59%. Cn1cnnc1C1CCCN(C(=O)NCc2cc[nH]n2)C1 (stereo unspecified) was tested, and the INHIBITION was 50.4%. CC(c1cccc(-c2nccn2CCc2ccccn2)c1)N(C)C (stereo unspecified) was tested, and the INHIBITION was 36.5%. Cc1ccc(N2CCC(NCc3cnc(C4CCC4)s3)CC2)nc1 showed an INHIBITION of 34.7%. For CC(=O)N1CCN(C(=O)CCCc2nnc(-c3ccccc3)o2)CC1, the INHIBITION was 28.8%. For CCc1noc(CN2CCN(C(=O)Cc3ccc(F)cc3)CC2)n1, the INHIBITION was 52.4%. CCN1CCC2(CCC1=O)CN(C1CCOCC1)CCN2C (stereo unspecified) showed an INHIBITION of -10.9%. Compound O=C(Nc1nccs1)c1csc(NC2CCCC2)n1 has an INHIBITION of 80.9%. Work on Cn1c2c(c(=O)n1C)CN(S(=O)(=O)c1cccs1)CCC2 yielded an INHIBITION of 18.7%. With CN(Cc1ccccc1)C(=O)c1nc(S(C)(=O)=O)n2ccccc12 the INHIBITION was 52%. O=C(CSC1CCc2ccccc2NC1=O)NCc1cccs1 (stereo unspecified) showed an INHIBITION of 3.13%. In the case of CCc1nnc(CN2CCCCC2Cn2nc(C)nc2C)o1 (stereo unspecified), the INHIBITION is reported as 22.3%. With O=C(c1cncc2ccccc12)N1CCC[C@@H]1CO the INHIBITION was -10.6%. NC(=O)CSc1ccccc1NC(=O)CC1C=CCC1 (stereo unspecified) gave an INHIBITION of -54.9%. For CC(C)Oc1ccc(CN2CCCC(N3CCCC3)C2)cc1CO (stereo unspecified), the INHIBITION was 20%. CC(CN1CCOCC1)NC(=O)Nc1cccnc1-n1cccn1 (stereo unspecified) was tested, and the INHIBITION was -31.1%. Work on N#Cc1ccccc1N1CCCN(C(=O)CCc2cccs2)CC1 yielded an INHIBITION of -29.1%. Cc1nc(CN2CCN(C(=O)CCc3ccco3)CC2)cs1 was tested, and the INHIBITION was 42.9%. In the case of O=C(CN1C(=O)CCC1=O)NCc1nn(C2CCCC2)c2c1CCCC2, the INHIBITION is reported as 56.3%. With CCc1ncc2c(n1)CN(Cc1cccc(OCC(N)=O)c1)CC2 the INHIBITION was 0.914%. CC(NC(=O)NCC1(c2ccc(F)cc2)CC1)c1nncn1C (stereo unspecified) showed an INHIBITION of 31.9%. Work on CC(=O)N1CCc2c(nc(N(C)C)nc2NCCCn2ccnc2C)C1 yielded an INHIBITION of 71.3%. For O=C1[C@@H]2CN(C3CCOCC3)C[C@H]2CCN1CC1CC1, the INHIBITION was 3.81%. Work on c1cc(CN2CCOCC3(C2)CN(Cc2nccs2)CCO3)ccn1 (stereo unspecified) yielded an INHIBITION of 34.4%. In the case of CC1CN(CC(=O)Nc2nccs2)CCN1Cc1nccn1C (stereo unspecified), the INHIBITION is reported as 26.675%. CCN(CC1CCOC1)C(=O)Nc1ccc(N2CCOCC2)nc1 (stereo unspecified) gave an INHIBITION of 36.05%. Cc1cn2nc(N3CCCN(Cc4noc(C)n4)CC3)sc2n1 gave an INHIBITION of -9.14%. Work on COCc1nc2cc(NCc3ccc(CO)o3)ccc2o1 yielded an INHIBITION of 90.2%. Work on O=C(c1ccco1)N1CCCC12CCN(c1ncccn1)CC2 yielded an INHIBITION of -72.6%. Work on O=C(NCC1CCC(c2ccnc3ncnn23)CC1)C1CC1 (stereo unspecified) yielded an INHIBITION of 21.1%.
